# Assay results reported in PubChem BioAssay AID1159580 (chemical genetic matrix, 2015).
# “And” between values parts separate entries of the source, which are not always exact repeats. Identical values can stand only once. Hit rate of the full screen: of about 5,500 compounds, about 2,000 (36%) were called active. About 18% were inconclusive and are not listed. This is one part of the list. A number with no mark means an inactive call. Rule as the data show it: active = normalized growth mostly below about 0.91 (no sharp cut-off); inconclusive = no clear call, values can overlap the other calls; inactive = mostly above about 0.92.
# Assay: chemical genetic growth profiling, strain panel (AID 1159580);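 also: tested at 20 µM; growth read once vehicle control cultures reached saturation at 30 °C; 1 = growth at the plate median or of vehicle wells; lower values mean less growth of the strain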
# Settings: S. cerevisiae deletion strains, growth OD
smiles,measurement,setting,value
CN(C)CCC=C1c2ccccc2CCc2ccccc21,normalized growth,"locus YAL013W, strain DEP1, hits give low values",0.992
same,normalized growth,"locus YAL021C, strain ccr4, hits give low values",0.896 (active)
same,normalized growth,"locus YAL026C, strain drs2, hits give low values",0.894 (active)
same,normalized growth,"locus YAL030W, strain snc1, hits give low values",0.995
same,normalized growth,"locus YAL040C, strain CLN3, hits give low values",1
same,normalized growth,"locus YBL061C, strain skt5, hits give low values",0.991
same,normalized growth,"locus YBR009C, strain hhf1, hits give low values",0.913
same,normalized growth,"locus YBR021W, strain FUR4, hits give low values",1
same,normalized growth,"locus YBR023C, strain chs3, hits give low values",0.975
same,normalized growth,"locus YBR171W, strain sec66, hits give low values",0.969
same,normalized growth,"locus YBR229C, strain ROT2, hits give low values",1
same,normalized growth,"locus YBR231C, strain swc5, hits give low values",1
same,normalized growth,"locus YBR279W, strain paf1, hits give low values",0.958
same,normalized growth,"locus YCL011C, strain gbp2, hits give low values",0.946
same,normalized growth,"locus YCL016C, strain dcc1, hits give low values",0.958
same,normalized growth,"locus YCL029C, strain bik1, hits give low values",1
same,normalized growth,"locus YCL061C, strain MRC1, hits give low values",0.993
same,normalized growth,"locus YCL069W, strain vba3, hits give low values",0.987
same,normalized growth,"locus YCR088W, strain abp1, hits give low values",0.953
same,normalized growth,"locus YDL005C, strain med2, hits give low values",0.993
same,normalized growth,"locus YDL035C, strain GPR1, hits give low values",1.02
same,normalized growth,"locus YDL040C, strain nat1, hits give low values",0.989
same,normalized growth,"locus YDL074C, strain BRE1, hits give low values",0.999
same,normalized growth,"locus YDL101C, strain DUN1, hits give low values",1.01
same,normalized growth,"locus YDL134C, strain PPH21, hits give low values",0.998
same,normalized growth,"locus YDL185W, strain tfp1, hits give low values",1
same,normalized growth,"locus YDL192W, strain arf1, hits give low values",0.996
same,normalized growth,"locus YDR001C, strain nth1, hits give low values",0.963
same,normalized growth,"locus YDR069C, strain doa4, hits give low values",0.955
same,normalized growth,"locus YDR101C, strain arx1, hits give low values",0.995
same,normalized growth,"locus YDR137W, strain rgp1, hits give low values",1.19 [resistant] (active)
same,normalized growth,"locus YDR159W, strain sac3, hits give low values",0.962
same,normalized growth,"locus YDR162C, strain NBP2, hits give low values",1.02
same,normalized growth,"locus YDR195W, strain ref2",1.07
same,normalized growth,"locus YDR297W, strain sur2, hits give low values",0.975
same,normalized growth,"locus YDR318W, strain mcm21, hits give low values",1
same,normalized growth,"locus YDR334W, strain swr1, hits give low values",0.98
same,normalized growth,"locus YDR335W, strain msn5, hits give low values",0.973
same,normalized growth,"locus YDR363W, strain ESC2, hits give low values",1
same,normalized growth,"locus YDR388W, hits give low values",1
same,normalized growth,"locus YDR392W, strain spt3, hits give low values",0.922
same,normalized growth,"locus YDR502C, strain sam2, hits give low values",0.992
same,normalized growth,"locus YEL003W, strain gim4, hits give low values",0.978
same,normalized growth,"locus YEL037C, strain rad23, hits give low values",0.984
same,normalized growth,"locus YEL061C, strain CIN8 (second series), hits give low values",0.988
same,normalized growth,"locus YEL061C, strain CIN8, hits give low values",1.01
same,normalized growth,"locus YER002W, strain NOP16, hits give low values",1.01
same,normalized growth,"locus YER015W, strain faa2, hits give low values",0.913 (active)
same,normalized growth,"locus YER016W, strain bim1, hits give low values",0.951
same,normalized growth,"locus YER110C, hits give low values",1
same,normalized growth,"locus YER111C, strain swi4, hits give low values",0.97
same,normalized growth,"locus YER155C, strain BEM2 (second series), hits give low values",1
same,normalized growth,"locus YER155C, strain BEM2, hits give low values",1
same,normalized growth,"locus YER167W, strain BCK2, hits give low values",1.01
same,normalized growth,"locus YFR010W, strain ubp6, hits give low values",0.94
same,normalized growth,"locus YGL078C, strain dbp3, hits give low values",0.986
same,normalized growth,"locus YGL086W, strain mad1, hits give low values",1
same,normalized growth,"locus YGL167C, strain pmr1, hits give low values",0.995
same,normalized growth,"locus YGL173C, strain kem1, hits give low values",0.966
same,normalized growth,"locus YGL227W, strain vid30, hits give low values",0.994
same,normalized growth,"locus YGL240W, strain doc1, hits give low values",0.999
same,normalized growth,"locus YGL248W, strain PDE1, hits give low values",1.01
same,normalized growth,"locus YGL253W, strain hxk2, hits give low values",0.953
same,normalized growth,"locus YGR078C, strain PAC10, hits give low values",1
same,normalized growth,"locus YGR135W, strain pre9, hits give low values",0.994
same,normalized growth,"locus YGR229C, strain SMI1, hits give low values",0.975
same,normalized growth,"locus YGR252W, strain gcn5, hits give low values",0.944
same,normalized growth,"locus YHR013C, strain ard1, hits give low values",0.875
same,normalized growth,"locus YHR027C, strain rpn1, hits give low values",0.864 (active)
same,normalized growth,"locus YHR030C, strain SLT2, hits give low values",1.01 and 1.08
same,normalized growth,"locus YHR079C, strain IRE1 (second series), hits give low values",0.994
same,normalized growth,"locus YHR079C, strain IRE1, hits give low values",1.05
same,normalized growth,"locus YHR094C, strain hxt1, hits give low values",0.992
same,normalized growth,"locus YHR129C, strain ARP1, hits give low values",1.01
same,normalized growth,"locus YHR142W, strain chs7, hits give low values",0.919
same,normalized growth,"locus YHR200W, strain rpn10, hits give low values",0.995
same,normalized growth,"locus YIL066C, strain RNR3, hits give low values",1.02
same,normalized growth,"locus YIL073C, strain SPO22, hits give low values",1.05
same,normalized growth,"locus YIL125W, strain kgd1, hits give low values",0.997
same,normalized growth,"locus YIR030C, strain dcg1, hits give low values",0.992
same,normalized growth,"locus YJL092W, strain hpr5, hits give low values",0.979
same,normalized growth,"locus YJL095W, strain BCK1 (second series), hits give low values",0.978
same,normalized growth,"locus YJL095W, strain BCK1, hits give low values",1.01 and 1.05
same,normalized growth,"locus YJL115W, strain asf1, hits give low values",0.974
same,normalized growth,"locus YJL129C, strain trk1, hits give low values",1.01
same,normalized growth,"locus YJL134W, strain LCB3, hits give low values",1.01
same,normalized growth,"locus YJL154C, strain vps35, hits give low values",0.975
same,normalized growth,"locus YJL164C, strain tpk1, hits give low values",0.974
same,normalized growth,"locus YJL166W, strain qcr8, hits give low values",0.988
same,normalized growth,"locus YJL168C, strain set2, hits give low values",1.01
same,normalized growth,"locus YJL187C, strain SWE1 (second series), hits give low values",1.01
same,normalized growth,"locus YJL187C, strain SWE1, hits give low values",0.985
same,normalized growth,"locus YJR043C, strain POL32, hits give low values",1.01
